This is part of a sample that, as a whole, favours compounds with a hit. Of some 83,000 tested, about 20% had one in any assay.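 In brief: 96-well plates, 48 h treatment, single concentration, percent growth endpoint.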 A number with no mark means an inactive call. Activity calls are given as the source filed them. The calls were made as follows: active = growth percent below 10; inactive = the rest.

Experiment in all cases: NCI-60 one-dose screen, 48 h (100 = growth as untreated, 0 = no growth, -100 = all killed)
One experiment deals with SR leukemia. The following applies: 10 µM unless noted.
For a further experiment, the system named is RPMI-8226 leukemia. The following applies: 10 µM.
For a further experiment, the system named is OVCAR-8 ovarian. The following applies: 10 µM unless noted.
The subject of the next experiment is OVCAR-5 ovarian. As to conditions: 10 µM unless noted.
A further experiment has as its system SK-OV-3 ovarian. The following applies: 10 µM.
For a further experiment, the system named is OVCAR-3 ovarian. As to conditions: 10 µM unless noted.
Another experiment relates to HS 578T breast. The following applies: 10 µM unless noted.
For another experiment, the system named is NCI/ADR-RES ovarian. The following applies: 10 µM unless noted.
The test system of another experiment is T-47D breast. The following applies: 10 µM.
The next experiment concerns BT-549 breast. As to conditions: 10 µM unless noted.
A further experiment concerns MDA-MB-435 melanoma. The following applies: 10 µM unless noted.
Another experiment concerns SW-620 colon. As to conditions: 10 µM unless noted.
In the next experiment the test system is MCF7 breast. As to conditions: 10 µM unless noted.
The subject of a further experiment is HCT-116 colon. The following applies: 10 µM unless noted.
Another experiment relates to HCC-2998 colon. The following applies: 10 µM unless noted.
Another experiment deals with KM12 colon. The following applies: 10 µM unless noted.
The next experiment deals with OVCAR-4 ovarian. As to conditions: 10 µM unless noted.
In another experiment the test system is IGROV1 ovarian. As to conditions: 10 µM unless noted.

Regarding `COc1cccc(Nc2nc(NCCO)c3ccccc3n2)c1`, the growth in the experiment on SR leukemia was 47.1%; in the experiment on RPMI-8226 leukemia, 13.7%; in the experiment on OVCAR-8 ovarian, 81.9%; in the experiment on OVCAR-5 ovarian it was 101%; with SK-OV-3 ovarian, 102%; in the experiment with OVCAR-3 ovarian, 61.5%. Further, the growth in the experiment with HS 578T breast was 62.4%; in the experiment on NCI/ADR-RES ovarian, 63.9%; with T-47D breast it was 75.2%; in the experiment with BT-549 breast it was 72.9%; in the experiment on MDA-MB-435 melanoma, 72.3%; in the experiment on SW-620 colon it was 64.5%. In addition, the growth with MCF7 breast was 76.8%; in the experiment on HCT-116 colon it was 72.1%; in the experiment with HCC-2998 colon it was 87.5%; with KM12 colon, 51.2%.
Turning to `COc1ccc(/C=C2\Oc3cc(C)c(Cl)cc3C2=O)cc1OC`, the growth is 73.2% with SR leukemia; 89.9% in the experiment with RPMI-8226 leukemia; 102% in the experiment on OVCAR-8 ovarian; 98.3% with OVCAR-5 ovarian; 82.3% in the experiment on OVCAR-4 ovarian; 103% with IGROV1 ovarian. The growth in the experiment on OVCAR-3 ovarian is 108%; in the experiment with HS 578T breast it was 109%; with NCI/ADR-RES ovarian, 107%; in the experiment on BT-549 breast, 89.1%; in the experiment on MDA-MB-435 melanoma it was 96.6%; in the experiment on SW-620 colon, 104%. Further, the growth in the experiment with MCF7 breast was 83.1%; in the experiment with HCC-2998 colon it was 116%; with KM12 colon, 100%.
Regarding `Cc1cc(NS(=O)(=O)c2ccc(NC(=O)COc3ccc(-c4cc5ccccc5[nH]4)cc3)cc2)no1`, the growth in the experiment with SR leukemia is -5.32% (active); in the experiment on RPMI-8226 leukemia, 24.9%; in the experiment on OVCAR-8 ovarian it was 32.3%; with OVCAR-5 ovarian, 52.3%; with SK-OV-3 ovarian, 13.7%; in the experiment with IGROV1 ovarian, 35.3%. Besides, the growth is -0.541% (active) in the experiment on OVCAR-3 ovarian; 9.15% (active) in the experiment on NCI/ADR-RES ovarian; -19.8% (active) with T-47D breast; 11.9% with BT-549 breast; -11.9% (active) in the experiment with MDA-MB-435 melanoma; 15.9% with SW-620 colon. The growth with MCF7 breast is 1.1% (active); in the experiment on HCT-116 colon it was 2.8% (active); with HCC-2998 colon it was -1.25% (active); in the experiment on KM12 colon, 10.3%.
On to `Cc1oc2c(c1C(=O)N1CC[C@@H](N)C1)C(=O)c1c(c(O)c3ccccc3c1O)C2=O`, for which the growth in the experiment with SR leukemia was 1.4% (active); in the experiment on RPMI-8226 leukemia it was 12.4%; with OVCAR-8 ovarian, 12.9%; in the experiment with OVCAR-5 ovarian, 85.3%; in the experiment with SK-OV-3 ovarian, 35.3%; with OVCAR-3 ovarian it was 3.52% (active). Moreover, the growth was 34.3% in the experiment on HS 578T breast; 8.79% (active) in the experiment with NCI/ADR-RES ovarian; 61.8% in the experiment on T-47D breast; 79% in the experiment with BT-549 breast; 40.3% in the experiment with MDA-MB-435 melanoma; 3.53% (active) with SW-620 colon. The growth was -1.04% (active) in the experiment with MCF7 breast, 5.14% (active) with HCT-116 colon and 12.3% in the experiment on HCC-2998 colon.
For the compound `O=C(c1ccc2ncc(-c3nc(NC4CC4)ncc3F)n2c1)N1CCOCC1`, the growth with SR leukemia was 3.87% (active); with RPMI-8226 leukemia it was 25.7%; with OVCAR-8 ovarian, 18.5%; in the experiment on OVCAR-5 ovarian it was 9.93% (active); in the experiment on OVCAR-4 ovarian, 63.2%; in the experiment on IGROV1 ovarian, 8.94% (active). For the same compound, the growth in the experiment with OVCAR-3 ovarian was -22.2% (active); with HS 578T breast, 4.89% (active); with T-47D breast, 32.2%; in the experiment with BT-549 breast it was 52.4%; in the experiment with MDA-MB-435 melanoma, 32%; in the experiment on SW-620 colon it was 10.2%. Further, the growth is 5.99% (active) in the experiment with MCF7 breast, 0.221% (active) in the experiment on HCT-116 colon, 71.3% with HCC-2998 colon and 2.99% (active) in the experiment with KM12 colon.
Take `FC(F)(F)Oc1ccc2c(c1)C[C@H]1C[C@@H](c3ccoc3)N2O1`: the growth with SR leukemia is 98.3%; in the experiment with RPMI-8226 leukemia, 92.3%; with OVCAR-8 ovarian, 101%; with OVCAR-5 ovarian it was 91.5%; in the experiment with SK-OV-3 ovarian, 106%; with IGROV1 ovarian, 108%. Besides, the growth in the experiment on OVCAR-3 ovarian is 112%; with NCI/ADR-RES ovarian, 98.3%; in the experiment on T-47D breast, 94.8%; in the experiment on BT-549 breast it was 112%; with MDA-MB-435 melanoma, 88.8%; in the experiment with SW-620 colon, 110%. Besides, the growth in the experiment with MCF7 breast was 98.6%; with HCT-116 colon, 107%; in the experiment with HCC-2998 colon it was 97.5%; with KM12 colon it was 103%.
On to `CCOC(=O)c1c(Cl)c2c(n1Cc1cc(OC)cc(OC)c1)-c1oncc1CCC2`, for which the growth is 4.7% (active) in the experiment with SR leukemia; 9.5% (active) with RPMI-8226 leukemia; 38.9% in the experiment on OVCAR-8 ovarian; 49.5% in the experiment on OVCAR-5 ovarian; 27.5% in the experiment with SK-OV-3 ovarian; -17.6% (active) in the experiment with OVCAR-3 ovarian. In addition, the growth in the experiment with HS 578T breast is 29.6%; in the experiment with NCI/ADR-RES ovarian, 8.44% (active); in the experiment with T-47D breast it was 51.7%; in the experiment on BT-549 breast, 69.9%; with MDA-MB-435 melanoma it was -53% (active); in the experiment on SW-620 colon, 16.8%. The growth with MCF7 breast was 10.7%; in the experiment with HCT-116 colon, 23.9%; with HCC-2998 colon it was 55%; in the experiment on KM12 colon, 29.6%.
Take `O=S(=O)(Nc1ccccc1Cl)c1ccc(-c2cnc(C3CC3)o2)cc1`: the growth with SR leukemia was 41.5%; in the experiment with RPMI-8226 leukemia, 27.9%; in the experiment on OVCAR-8 ovarian, 33.8%; in the experiment with OVCAR-5 ovarian, 38.3%; with OVCAR-4 ovarian, 50%; with IGROV1 ovarian it was 33.1%. Moreover, the growth in the experiment on OVCAR-3 ovarian was -32.1% (active); in the experiment with NCI/ADR-RES ovarian, 8.53% (active); in the experiment with BT-549 breast it was 49.5%; in the experiment with MDA-MB-435 melanoma, -35.2% (active); with SW-620 colon it was 26.2%; in the experiment with HCT-116 colon, 22.3%. Besides, the growth in the experiment with HCC-2998 colon was 39.9%; in the experiment with KM12 colon it was 20.5%.
Take `N#Cc1c(-c2cccc(F)c2)cc(-c2ccc(Br)s2)[nH]c1=O`: the growth in the experiment on SR leukemia was 40.7%; in the experiment on RPMI-8226 leukemia, 73.9%; in the experiment on OVCAR-8 ovarian, 83.3%; in the experiment with OVCAR-4 ovarian, 92%; in the experiment on IGROV1 ovarian, 67.3%; in the experiment on OVCAR-3 ovarian, 39.5%. Besides, the growth was 69% with HS 578T breast; 44.7% in the experiment on NCI/ADR-RES ovarian; 65.7% with BT-549 breast; -25.8% (active) in the experiment with MDA-MB-435 melanoma; 28.6% in the experiment with SW-620 colon; 63.4% in the experiment on MCF7 breast. Also, the figures for the growth with HCT-116 colon, with HCC-2998 colon and in the experiment with KM12 colon were 30.8%, 110% and 60.1%, respectively.
Regarding `O=C1CCC(N2Cc3c(C#CCCCNC(=O)c4cc5c(o4)C(=O)c4ccccc4C5=O)cccc3C2=O)C(=O)N1` (stereo not given), the growth was 12.1% in the experiment on SR leukemia; 4.59% (active) with OVCAR-8 ovarian; 20.2% in the experiment on OVCAR-5 ovarian; -98.5% (active) in the experiment on OVCAR-4 ovarian; -5.62% (active) in the experiment with IGROV1 ovarian; -37.3% (active) in the experiment with OVCAR-3 ovarian. The growth in the experiment with HS 578T breast was -32.8% (active); with NCI/ADR-RES ovarian, 89.6%; in the experiment on T-47D breast it was 7.33% (active); in the experiment with BT-549 breast it was -94.8% (active); in the experiment on MDA-MB-435 melanoma, -94.5% (active); in the experiment with SW-620 colon, -34.7% (active). Moreover, the growth was -68.6% (active) in the experiment with MCF7 breast, -25.5% (active) in the experiment with HCT-116 colon, -64.1% (active) in the experiment on HCC-2998 colon and -1.98% (active) with KM12 colon.

The values above are taken from PubChem BioAssay (NCI).
